Experimental data reported in the supplement of paper PMC9694430.

Test system: LOC_OS01G01410-cb001
Assay: thermal shift delta Tm vs DMSO control; higher = stronger stabilization (binding)
Settings: 12.5 µM; protein concentration 2 µM
How it was run: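 Heating from 25°C to 95°C at 0.05°C/s, fluorescence was recorded for 19.5 μl wells of 2 μM E. coli-expressed, purified rice kinase domain in 100 mM potassium phosphate pH 7.5, 150 mM NaCl, 10% glycerol and 5 × SYPRO Orange with compound in DMSO. Boltzmann fits gave melting temperatures for this differential scanning fluorimetry assay. The shift reported is the mean of three replicates against the DMSO-only protein.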
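Also: purified Escherichia coli-expressed rice kinase domain construct.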

Row | Compound | thermal shift delta Tm [°C]
1 | CCOc1cc2ncc(C#N)c(Nc3ccc(OCc4ccccn4)c(Cl)c3)c2cc1NC(=O)/C=C/CN(C)C [Neratinib (HKI-272)] | 1.9
2 | COc1cc2nccc(Oc3ccc(NC(=O)Nc4cc(C)on4)c(Cl)c3)c2cc1OC [Tivozanib (AV-951)] | 1.87
3 | O=C1NC(=O)C(c2ccccc2[N+](=O)[O-])=C1Nc1ccc(O)c(Cl)c1 | 0.62
4 | Cc1c(C(=O)N2CCOc3ccc(-c4ccc(N)nc4)cc3C2)ccc(S(C)(=O)=O)c1F | 0.69
5 | Cn1nccc1Nc1nccc(-c2ccn([C@H](CO)c3ccc(Cl)c(F)c3)c(=O)c2)n1 | 0.99
6 | COc1cc2c(N3CCN(C(=O)Nc4ccc(OC(C)C)cc4)CC3)ncnc2cc1OCCCN1CCCCC1 [Tandutinib (MLN518)] | 0.23
7 | C[C@@H]1COCCN1c1cc(=O)n2c(n1)N(Cc1cncc(Cl)c1)[C@H](C(F)(F)F)CC2 | 0.21
8 | COc1ccc(F)c(F)c1C(=O)c1cnc(NC2CCN(S(C)(=O)=O)CC2)nc1N | 0.43
9 | O=C(NCc1ccccc1)c1csc(Nc2ccncn2)n1 [Thiazovivin] | 0.06
10 | CCN(CC)CCCCNc1ncc2cc(-c3cc(OC)cc(OC)c3)c(NC(=O)NC(C)(C)C)nc2n1 | 0.27
11 | O=c1cc(N2CCOCC2)oc2c(-c3ccc4c(c3)OCCO4)csc12 | 0.37
12 | Nc1ccc(C(=O)Nc2cccc(-c3nc(N4CCOCC4)c4oc5ncccc5c4n3)c2)cn1 | 1.9
13 | O=C(NC[C@H](O)CO)c1ccncc1Nc1ccc(I)cc1F | 0.13
14 | CCOc1cc2ncc(C#N)c(Nc3ccc(F)c(Cl)c3)c2cc1NC(=O)/C=C/CN(C)C [Pelitinib (EKB-569)] | 0.85
